Among the test systems are RXF 393 renal; SK-MEL-5 melanoma; CCRF-CEM leukemia; OVCAR-4 ovarian; IGROV1 ovarian; T-47D breast; MDA-MB-435 melanoma; SW-620 colon; MCF7 breast; HCT-116 colon; HCC-2998 colon; KM12 colon; SK-MEL-28 melanoma; EKVX NSCLC; OVCAR-8 ovarian; A549/ATCC NSCLC; CAKI-1 renal; HOP-92 NSCLC.
Common to all, as to test: NCI-60 one-dose screen, 48 h (100 = growth as untreated, 0 = no growth, -100 = all killed)
Common to all, as to details: 10 µM

This is part of a sample that, as a whole, favours compounds with a hit. Of some 83,000 tested, about 20% had one in any assay.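 Step 1: grow cells in 96-well plates. Step 2: add test compound at a single concentration. Step 3: incubate 48 h. Step 4: record percent growth.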 A number with no mark means an inactive call. Calls of active or inactive are those of the source. Rule for the calls: active = growth percent below 10; inactive = the rest.

For the compound `Cn1cc(-c2nc(N)nnc2-c2c[nH]c3ccccc23)c2cc(Br)cnc21`, the growth with RXF 393 renal was 6.16% (active); with SK-MEL-5 melanoma it was -81.3% (active); with CCRF-CEM leukemia, 20.5%; in the assay with OVCAR-4 ovarian it was 32.1%; in the assay on IGROV1 ovarian, 23.2%; with T-47D breast, 65.2%. In addition, the growth was -25.2% (active) in the assay with MDA-MB-435 melanoma; 24.7% with SW-620 colon; 4.57% (active) in the assay on MCF7 breast; 7.04% (active) in the assay on HCT-116 colon; -35% (active) with HCC-2998 colon; 13.1% with KM12 colon.

Regarding `O=C(Nc1ccc(OCc2ccc(Cl)cc2)cc1)Nc1ccc(Cl)c(C(F)(F)F)c1`, the growth in the assay on RXF 393 renal is -21% (active); in the assay on SK-MEL-5 melanoma, -81.4% (active); in the assay with SK-MEL-28 melanoma it was 35.6%; in the assay on EKVX NSCLC, 2.59% (active); in the assay on OVCAR-8 ovarian, 13.5%; in the assay with OVCAR-4 ovarian, 13.8%. In addition, the growth with T-47D breast was 3.95% (active); with MDA-MB-435 melanoma, 14.2%; in the assay with SW-620 colon it was 25.1%; in the assay with MCF7 breast it was 1.78% (active); with HCT-116 colon it was 3.96% (active); with KM12 colon, 10.2%.

Consider `O=C(Nc1ccc(OCc2ccc(F)cc2)cc1)Nc1ccc(Cl)c(C(F)(F)F)c1`, for which the growth with A549/ATCC NSCLC was 16.4%; with RXF 393 renal, -24.3% (active); with SK-MEL-5 melanoma, -81.4% (active); in the assay with OVCAR-4 ovarian, 19%; with T-47D breast it was 6.12% (active); in the assay on MDA-MB-435 melanoma, -12.4% (active). In addition, the growth is 22.3% in the assay on SW-620 colon, 3.2% (active) with MCF7 breast, 4.96% (active) in the assay with HCT-116 colon and 11.1% in the assay with KM12 colon.

With `O=C(CSc1nc2ccccc2c(=O)n1-c1ccc(Cl)cc1)Nc1ccc(-c2nc3ccccc3[nH]2)cc1`, the growth with RXF 393 renal was -35.1% (active); in the assay with SK-MEL-5 melanoma it was 47.7%; in the assay with SK-MEL-28 melanoma it was -62% (active); in the assay on EKVX NSCLC, 27.4%; with CAKI-1 renal, -67.9% (active); with OVCAR-4 ovarian, -75.6% (active). The growth is 53.2% with IGROV1 ovarian; -68.5% (active) in the assay on T-47D breast; -16% (active) in the assay on MDA-MB-435 melanoma; 7.92% (active) in the assay on SW-620 colon; -68.3% (active) with MCF7 breast; -84.3% (active) in the assay on HCT-116 colon. Also, the growth in the assay on KM12 colon is 17%.

On to `COc1cc(C2CC(c3ccc(Oc4ccc(Cl)cc4)cc3)=NN2c2nc(-c3ccc(Cl)cc3)c(C#N)c(N3CCOCC3)n2)cc(OC)c1OC` (stereo not drawn), for which the growth is 107% in the assay on RXF 393 renal; 97.8% in the assay with SK-MEL-5 melanoma; 111% in the assay on CCRF-CEM leukemia; 104% in the assay with OVCAR-8 ovarian; 103% in the assay on OVCAR-4 ovarian; 91.8% in the assay on T-47D breast. The growth with MDA-MB-435 melanoma is 94.2%; with SW-620 colon, 101%; in the assay with MCF7 breast, 84.6%; in the assay with HCT-116 colon, 106%; with HCC-2998 colon, 100%; in the assay with KM12 colon, 101%.

In the case of `O=C(CC(=O)Nc1ccc(Oc2ncnc3scc(Nc4n[nH]c(=S)s4)c23)cc1)Nc1ccc(Br)cc1`, the growth was 101% in the assay with A549/ATCC NSCLC; 129% with RXF 393 renal; 98% with SK-MEL-5 melanoma; 110% with SK-MEL-28 melanoma; 88.8% in the assay with CAKI-1 renal; 75.9% in the assay with CCRF-CEM leukemia. The growth is 102% in the assay on OVCAR-8 ovarian; 106% with OVCAR-4 ovarian; 86.3% in the assay with T-47D breast; 103% in the assay with MDA-MB-435 melanoma; 101% with SW-620 colon; 86.8% in the assay on MCF7 breast. Also, the growth in the assay with HCT-116 colon was 107%.

For the compound `Cc1cc(N=C2NC(=O)/C(=C/c3cc(C(C)(C)C)c(O)c(C(C)(C)C)c3)S2)n[nH]1`, the growth in the assay with RXF 393 renal is -38.6% (active); in the assay on SK-MEL-5 melanoma, -72.8% (active); with CCRF-CEM leukemia it was 13%; in the assay with OVCAR-4 ovarian, -42.7% (active); with IGROV1 ovarian it was 14.4%; with T-47D breast, 3.32% (active). Besides, the growth in the assay on MDA-MB-435 melanoma is 4.96% (active); in the assay with SW-620 colon, 15.3%; in the assay with MCF7 breast, 4.33% (active); in the assay on HCT-116 colon it was 3.45% (active); in the assay with HCC-2998 colon it was 22.5%; in the assay with KM12 colon, 17.1%.

For `O=C(Nc1ccc(OCC(=O)c2ccc(Cl)cc2)cc1)Nc1ccc(Cl)c(C(F)(F)F)c1`, the growth in the assay on A549/ATCC NSCLC was 24.3%; in the assay with RXF 393 renal, -60.8% (active); in the assay on SK-MEL-5 melanoma, 53.8%; in the assay with EKVX NSCLC, 16.9%; in the assay with CAKI-1 renal, 41.1%; in the assay on OVCAR-4 ovarian, 38.1%. Moreover, the growth in the assay on IGROV1 ovarian is 39.9%; with T-47D breast it was 6.1% (active); with MDA-MB-435 melanoma, 51.5%; in the assay on SW-620 colon it was 47.7%; in the assay on MCF7 breast, 51.4%; in the assay on HCT-116 colon, 50.8%. For the same compound, the growth is 33.4% with HCC-2998 colon and 14.9% in the assay with KM12 colon.

Take `CC(C)(C)c1cc(/C=C2\S/C(=N/c3ncn[nH]3)NC2=O)cc(C(C)(C)C)c1O`: the growth is 15.4% with A549/ATCC NSCLC; -17.5% (active) in the assay on RXF 393 renal; -25.2% (active) with SK-MEL-5 melanoma; 12.3% in the assay with EKVX NSCLC; 11% in the assay on CCRF-CEM leukemia; 10.8% in the assay on OVCAR-8 ovarian. The growth with OVCAR-4 ovarian is 33.8%; in the assay on IGROV1 ovarian, 17.7%; in the assay on T-47D breast it was 10.3%; in the assay on MDA-MB-435 melanoma it was 11.9%; with SW-620 colon, 15.1%; in the assay on MCF7 breast it was 8.22% (active). Moreover, the growth in the assay on HCT-116 colon is 7.92% (active); in the assay on KM12 colon, 20.2%.

With `COc1cccc(O)c1/C=C1\SCc2cc3c(OC)cccc3[o+]c21`, the growth in the assay with HOP-92 NSCLC was 154%; in the assay with SK-MEL-28 melanoma, 105%; in the assay on CAKI-1 renal, 96.8%; with CCRF-CEM leukemia, 101%; in the assay with OVCAR-8 ovarian, 107%; in the assay with IGROV1 ovarian, 104%. For the same compound, the growth with MDA-MB-435 melanoma is 132%; with SW-620 colon it was 115%; in the assay on MCF7 breast, 90%; in the assay on HCT-116 colon, 107%; in the assay with HCC-2998 colon, 114%; with KM12 colon, 110%.

Regarding `Cc1ccc2c(c1)C(=O)/C(=C/c1ccc([N+](=O)[O-])cc1)S2`, the growth in the assay on A549/ATCC NSCLC was 99.6%; with RXF 393 renal it was 109%; in the assay on SK-MEL-5 melanoma, 95.1%; in the assay on SK-MEL-28 melanoma, 109%; with EKVX NSCLC, 91.6%; in the assay on CCRF-CEM leukemia it was 109%. For the same compound, the growth is 83.4% in the assay on OVCAR-4 ovarian; 86.3% in the assay on T-47D breast; 98.9% in the assay with MDA-MB-435 melanoma; 49.4% in the assay on SW-620 colon; 3.81% (active) in the assay with MCF7 breast; 14.3% in the assay on HCT-116 colon. Also, the growth in the assay on HCC-2998 colon is 103%; with KM12 colon, 105%.

These data come from PubChem BioAssay (NCI).
